Measurements: PubChem BioAssay
Activity calls are given as the source filed them.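 Rule for the calls: active = membrane potential signal rise above negative control mean plus 3 SD in both duplicates, also active in the earlier TRPC4 screen; inactive = the rest.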

The compounds below were run against Short transient receptor potential channel 6 (Mus musculus) (UniProt Q61143) (assay: activation of mouse TRPC6 channel, confirmation, selectivity assay for TRPC4 activator project, cell-based, HEK293, membrane potential dye, duplicate (AID 434950;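 for activation: 0% = buffer only wells and 100% = acetylcholine maximal-effect wells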)). Details: HEK293 TRPC6, membrane potential fluorescence, at 10 µM; active compounds read high.
Chain of Short transient receptor potential channel 6 (Mus musculus) (Q61143 whole entry, looked up): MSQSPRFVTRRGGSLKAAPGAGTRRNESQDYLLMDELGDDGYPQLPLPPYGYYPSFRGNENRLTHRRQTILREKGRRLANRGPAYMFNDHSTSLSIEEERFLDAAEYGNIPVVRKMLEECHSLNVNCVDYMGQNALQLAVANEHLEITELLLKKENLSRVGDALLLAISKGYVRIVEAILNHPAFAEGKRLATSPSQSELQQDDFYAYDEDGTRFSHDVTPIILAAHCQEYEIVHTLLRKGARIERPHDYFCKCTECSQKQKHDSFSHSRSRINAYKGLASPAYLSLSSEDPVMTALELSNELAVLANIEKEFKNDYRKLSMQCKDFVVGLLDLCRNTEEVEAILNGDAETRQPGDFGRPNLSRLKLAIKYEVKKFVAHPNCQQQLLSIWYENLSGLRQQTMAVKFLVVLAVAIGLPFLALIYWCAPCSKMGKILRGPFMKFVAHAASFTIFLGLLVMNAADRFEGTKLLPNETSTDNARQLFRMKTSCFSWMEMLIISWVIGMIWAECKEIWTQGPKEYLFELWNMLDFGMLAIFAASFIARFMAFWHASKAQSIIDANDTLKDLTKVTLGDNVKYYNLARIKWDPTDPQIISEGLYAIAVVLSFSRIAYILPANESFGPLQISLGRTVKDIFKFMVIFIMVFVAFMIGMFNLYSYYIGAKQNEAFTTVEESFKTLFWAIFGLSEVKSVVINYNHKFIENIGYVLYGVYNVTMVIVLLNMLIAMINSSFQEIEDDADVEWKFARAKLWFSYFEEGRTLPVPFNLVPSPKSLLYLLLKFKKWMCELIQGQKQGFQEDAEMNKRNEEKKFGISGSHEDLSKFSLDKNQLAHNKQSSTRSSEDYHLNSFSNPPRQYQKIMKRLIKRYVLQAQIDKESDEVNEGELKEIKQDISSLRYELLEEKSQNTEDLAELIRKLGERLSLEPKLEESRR

| SMILES | outcome | activation |
| --- | --- | --- |
| CN1CCC(CNC(=O)Nc2ccccc2)(c2ccccc2)CC1 | inactive | – |
| Cc1ccc(C)c(OCCCCCn2ccnc2)c1 | – | 49% (active) |
| CN(C)C(CNC(=O)c1ccc2ccccc2n1)c1ccccc1 (stereo not given) | – | 54% (active) |
| CCn1cc(CN2CCC(n3nccc3NC(=O)CCOc3ccccc3)CC2)cn1 | inactive | – |
| CCOC(=O)C1(CCOc2ccccc2)CCN(Cc2cnc(C)s2)CC1 | – | 59.5% (active) |
| CCN1CCN(c2ccc(S(=O)(=O)N3CCOCC3)cc2NC(=O)C(C)Oc2cccc(Cl)c2)CC1 (stereo not given) | – | 38% (active) |
| CN(CCc1nc2ccc(Cl)cc2[nH]1)Cc1nc(CC2CC2)no1 | inactive | – |
| COc1ccccc1CCC(=O)Nc1cc(S(=O)(=O)N2CCCCC2)ccc1N1CCN(C)CC1 | inactive | – |
| CCCCC(=O)NNC(=S)NC(=O)c1ccc(C)cc1 | inactive | – |
| Cc1ccc(C2N(c3ccc(Cl)c(Cl)c3)C(=O)C3CCCN32)o1 (stereo not given) | inactive | – |
| COc1ccccc1N1CCN(C(c2cccs2)C(C)NC(=O)c2cccs2)CC1 (stereo not given) | – | 23.5% (active) |
| O=C(Nc1nnc(-c2ccccc2Cl)o1)c1nc2ccccc2s1 | inactive | – |
| CCOC(=O)C1(CC2CCCCO2)CCN(Cc2c(C)cc(C)cc2-n2cccn2)CC1 (stereo not given) | – | 62.5% (active) |
| Cc1ccccc1OCC(=O)NNC(=S)NC(=O)c1ccco1 | – | 31.5% (active) |
| Cc1ccc(C2(O)CN(c3ccccc3C)C3=[N+]2CCS3)cc1 (stereo not given) | – | 43.5% (active) |
| Cc1ccccc1C(=O)NNC(=S)NC(=O)c1ccccc1 | – | 43.5% (active) |
| Cc1ccc(C(=O)NC(=S)NNC(=O)c2ccccc2)cc1 | – | 31.5% (active) |
| Fc1ccc(-c2nnc(CN3CCN(c4ncc(C(F)(F)F)cc4Cl)CC3)o2)cc1 | – | 35.5% (active) |
| CNCCCOc1ccc2c(c1)CCC2 | – | 57% (active) |
| CCN(CCCNS(=O)(=O)c1cc(-c2cc(C)no2)ccc1C)Cc1ccccc1 | – | 40.5% (active) |

| SMILES | outcome | activation |
| --- | --- | --- |
| CCOC(=O)c1oc2ccc(OC)cc2c1NC(=O)CN1CCN(C)CC1 | – | 32% (active) |
| COc1ccc(C(CNC(=O)c2cc(SC)ccc2Cl)N(C)C)cc1 (stereo not given) | – | 65% (active) |
| O=C(NCCc1ccccn1)C(F)(F)C(F)(F)C(F)(F)C(F)(F)C(F)(F)C(F)F | inactive | – |
| CCCCCSc1nnc2c(n1)OC(c1cccn1C)N(C(C)=O)c1ccccc1-2 (stereo not given) | inactive | – |
| COc1ccc(-c2cc(C#N)nc(N3CCNCC3)n2)cc1 | inactive | – |
| Cc1ccccc1NC(=S)NCCc1ccccn1 | inactive | – |
| Cn1c(CN2CCN(c3cccc(Cl)c3)CC2)nc2ccccc21 | – | 49% (active) |
| O=C(Cn1c(-c2ccccc2)c[n+]2ccsc12)c1ccc(Br)cc1 | inactive | – |
| CCn1c(N2CCN(Cc3ccc([N+](=O)[O-])cc3)CC2)nc2ccccc21 | inactive | – |
| CN(C)C(CNC(=S)Nc1ccc(F)cc1)c1cccnc1 (stereo not given) | – | 28.5% (active) |
| COc1ccc(C(=O)NC(=S)NNC(=O)c2c(-c3ccccc3)noc2C)cc1OC | – | 39% (active) |
| CC1CC(C)CN(CCCNC(=O)COc2cc(=O)n(C)c3ccccc23)C1 (stereo not given) | inactive | – |
| CN(C)CCCN(C(=O)c1ccc(C(=O)c2ccccc2)cc1)c1nc2ccc(F)cc2s1 | inactive | – |
| CCCCN(CC)CCNC(=O)c1cc2cc3ccc(Cl)cc3nc2o1 | inactive | – |
| COc1ccc(C(=O)NC(=S)NNC(=O)CCc2ccccc2)cc1 | – | 25% (active) |
| CCN(CC)CCSc1nc2ccc(OC)cc2[nH]1 | inactive | – |
| Cc1ccc(C)c(OCCCCn2ccnc2)c1 | – | 58.5% (active) |
| Cc1nc(/N=C(\N)NC(=O)NC2CCCCC2)nc2ccccc12 | inactive | – |
| COC(=O)[C@@]1(Cc2ccc(F)cc2)[C@H]2c3cc(C(=O)N(C)C)n(CCc4ccccn4)c3C[C@H]2CN1C(=O)c1ccccc1 | – | 54% (active) |
| O=C(CNS(=O)(=O)c1ccc2ccccc2c1)NCCc1ccccn1 | inactive | – |
